TROY NFkB inh: blocks TROY-dependent signaling in reporter cells; Q293 LMP1-TROYcd NF-kB luciferase reporter, 4 h; inhibition, % at 10 µM; hit rate 0.98% among 360,000;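 active = compounds whose plate-normalised and pattern-corrected inhibition of the luciferase reporter signal at the single screening dose is 50% or more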
TWEAK Fn14 block: blocks TWEAK-Fn14 interaction in a reporter cell assay | TWEAK-stimulated Fn14 reporter cells, luciferase luminescence, 8 h | inhibition, % at 10 µM | hit rate 2% among 360,000 | AID 1159606; in the data active = inhibition above about 50%
LGR2 inh: Drosophila LGR2 receptor signaling inhibition; HEK293 LGR2, CRE-luciferase, bursicon-stimulated, 4 h; inhibition, % at 9.99 µM; hit rate 0.35% among 380,000;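 active = drop in luminescence signal, shown as inhibition above about 50% in the replicate tests, limit read from the data, passing the limit was not always enough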;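 also: agonist challenge used bursicon conditioned medium at about half maximal strength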
EBV LMP1 NFkB: reduces LMP1-driven NF-kappaB luciferase signal | LMP1-induced NF-kappaB luciferase reporter cells, luminescence | inhibition, % at 12.5 µM | hit rate 0.69% among 350,000 | AID 504558; in the data active = inhibition above about 41%
MITF TRPM1 inh: MITF TRPM1 promoter inhibition in SK-MEL-5 cells | SK-MEL-5 TRPM1 promoter luciferase, 24 h | inhibition, % at 12.5 µM | hit rate 0.83% among 330,000;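 active = mean inhibition across replicates of 60% or more, whatever share of single replicates reaches that level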
MITF TRPM1 HTS: MITF TRPM1 promoter activation in melanoma cells | SK-MEL-5 TRPM1-promoter luciferase, 24 h; % of positive control, neutral wells = 0 | activation, % at 12.5 µM | hit rate 0.75% among 300,000 | AID 588334;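 active = mean activation of at least 80% with every replicate also reaching 80%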
Hits are given with their value; n = inactive; x = not tested or not shown. Compounds with a hit are over-represented: about 3% of the library has one in this group of screens.

SMILES	TROY NFkB inh	TWEAK Fn14 block	LGR2 inh	EBV LMP1 NFkB	MITF TRPM1 inh	MITF TRPM1 HTS
COC(=O)c1cc(NC(=O)CN(c2ccccc2OC)S(=O)(=O)c2ccccc2)ccc1Cl	n	53	n	n	n	n
CCOC(=O)C1C(=O)C=C(c2ccc(NS(C)(=O)=O)cc2)CC1c1ccco1 (centres undefined)	n	n	x	n	n	n
CC1Oc2ccccc2C=C1/C=N/Nc1ccc(C(=O)O)cc1 (centres undefined)	n	61	n	n	n	n
O/N=C(/CCc1ccccc1)c1ccc2c(c1)OCCO2	n	n	n	n	n	92
CO[C@H]1CN(C)C(=O)c2ccc(NS(=O)(=O)c3ccc(-c4ccccc4)cc3)cc2OC[C@@H](C)NC[C@@H]1C	x	x	n	x	x	x
Cc1cc(C)c2nc(N3CCN(C(=O)c4ccco4)CC3)sc2c1	n	n	n	n	n	91
O=C1N[C@@H](Cc2c[nH]c3ccccc23)COC(=O)[C@@H](Cc2ccc(F)cc2)CC/C=C/C[C@@H]1CC(=O)N(CCO)Cc1ccccc1	n	55	n	n	n	n
Cc1ccnc(NC(=O)c2cc3ccccc3oc2=O)c1	n	60	n	n	n	n
CCCC#Cc1ccc2c(c1)[C@@H]1[C@@H](CCN1S(=O)(=O)c1ccccc1C)[C@@H](CO)N2	x	x	n	x	x	x
CO[C@@H]1CN(C)C(=O)c2ccc(NC(=O)C3CC3)cc2OC[C@H](C)N(Cc2cncnc2)C[C@H]1C	x	x	n	x	x	x
COc1ccc(NC(=O)N(C)C[C@@H]2Oc3c(NC(=O)c4ccc(-c5nccs5)cc4)cccc3C(=O)N([C@@H](C)CO)C[C@@H]2C)cc1	x	x	n	x	x	x
C#CC[N+](C)(C)CCCCCCCCCCCC	n	n	x	n	72	n
Cc1ccc(-c2cnc3c(c2)C(=O)N([C@@H](C)CO)C[C@H](C)[C@@H](CN(C)C(=O)c2cccc(F)c2)O3)cc1	x	x	n	x	x	x
O=C(N/N=C/c1cccc(OC(=O)c2ccc3c(c2)OCO3)c1)c1cncc(Br)c1	n	n	n	n	n	n
CCn1c(N)c(C(=O)NCC2CCCO2)sc1=S (centres undefined)	x	85	n	n	n	n
COc1ccccc1-n1c(SCC(=O)NC2CCS(=O)(=O)C2)nc2cc([N+](=O)[O-])ccc21 (centres undefined)	n	n	n	n	n	n
COc1ccc(N(CC(=O)Nc2ccc3c(c2)OCCO3)S(C)(=O)=O)c(OC)c1	n	62	x	n	n	n
CCc1ccc(OCCCC(=O)Nc2ccc(S(=O)(=O)Nc3cc(C)nc(C)n3)cc2)cc1	n	55	n	n	n	x
COC(=O)c1c(-c2ccccc2)csc1NC(=O)c1ccco1	n	n	x	n	n	105.4
O=C(c1cc(-c2cccc(Cl)c2)on1)N1CCCCCC1	n	n	n	n	n	113
CCN(CC)S(=O)(=O)c1ccc2c(c1)nc(SCC(=O)NC1CC1)n2-c1ccccc1OC	x	61	x	n	n	n
N#Cc1ccccc1OCCN1C(=O)c2ccccc2C1=O	n	n	n	n	n	n
O=C(c1ccccc1)N1CCSc2sccc2C1=O	n	n	98	72	n	n
O=C(C/C=N/OCc1c(Cl)cccc1Cl)c1cnc(-c2ccccc2)s1	54	n	x	n	n	n
CN(c1ccccc1)S(=O)(=O)c1cccc(C(=O)NCCc2ccc(O)c(O)c2)c1	56	n	x	n	n	n
SMILES	TROY NFkB inh	TWEAK Fn14 block	LGR2 inh	EBV LMP1 NFkB	MITF TRPM1 inh	MITF TRPM1 HTS
COC(=O)c1sccc1NC(=O)c1cc(-c2cc(C)ccc2C)nc2ccccc12	n	n	n	n	n	n
C[C@H]1CCCCO[C@H](CN(C)C(=O)CCC(F)(F)F)[C@@H](C)CN([C@@H](C)CO)C(=O)c2cc(NS(=O)(=O)c3cn(C)cn3)ccc2O1	x	x	n	x	x	x
O=C(Nc1cc(Cl)ccc1Oc1ccccc1)c1cnccn1	x	88	x	n	n	n
CO[C@@H]1CN(C)C(=O)c2ccc(NC(=O)C3CC3)cc2OC[C@@H](C)N(CC2CCCC2)C[C@@H]1C	x	x	n	x	x	x
COc1ccc(C2c3ccc4ccccc4c3Oc3ncn(CCN4CCOCC4)c(=N)c32)cc1 (centres undefined)	n	n	x	n	77	x
CS(=O)(=O)c1ccc(C(=O)OCC(=O)N2CCN(CCC3CCCCC3)CC2)cc1[N+](=O)[O-]	n	79	n	x	x	x
O=C1C(C=NCc2ccncc2)=C(O)c2ccccc21	n	n	x	n	n	n
O=C(c1ccc(-c2ccccc2Cl)o1)N1CCN(S(=O)(=O)c2cccs2)CC1	n	n	n	n	n	87
O=[N+]([O-])c1cc(S(=O)(=O)Oc2ccccc2)ccc1Cl	n	n	68	n	87	n
O=C1N[C@@H](Cc2ccccc2)COC(=O)[C@H](Cc2ccc(F)cc2)CC/C=C/C[C@@H]1CC(=O)N(CCO)Cc1ccccc1	n	n	x	n	n	n
C[C@@H]1CN([C@H](C)CO)C(=O)c2cc(NC(=O)CCCN(C)C)ccc2O[C@@H]1CN(C)Cc1ccc(C(F)(F)F)cc1	x	x	n	x	x	x
COC(=O)Cc1ccc(NC(=O)c2ccccc2Cl)cc1	n	n	n	n	n	n
O=C(O)c1ccc(C(=O)C(=O)c2ccccc2)cc1	n	n	n	n	n	n
Cc1ccccc1N=CC1=C(O)c2ccccc2C1=O	78	106	101	n	n	n
CCS(=O)(=O)N1CC(=O)N2[C@H](CO)[C@@H](c3ccc(C#CCC(C)C)cc3)[C@@H]2C1	x	x	n	x	x	x
C[C@H](O)C#Cc1cnc2c(c1)C(=O)N([C@H](C)CO)C[C@H](C)[C@@H](CN(C)C(=O)Cc1ccccn1)O2	x	x	n	x	x	x
CCOC(=O)N1C(=O)[C@@](CC)(c2ccccc2)N1C(=O)OCC	n	n	n	n	74.8	n
COc1ccc(NC(=O)N(C)C[C@H]2Oc3ccc(NC(=O)Nc4ccccc4)cc3CC(=O)N([C@@H](C)CO)C[C@H]2C)cc1	x	x	n	x	x	x
Cc1ccccc1NC(=O)c1ccc([N+](=O)[O-])o1	n	n	n	n	n	n
CCCC(=O)N1CC2(CCN(S(=O)(=O)CC)CC2)c2c(n(C)c3cc(OC)ccc23)[C@H]1CO	x	x	n	x	x	x
CC(C)CCn1cnc2c(oc3nc4c(cc32)CCCC4)c1=O	55	76	68	n	n	n
CCc1ccc(OCC(=O)Nc2ccc(-c3cc4ccccc4oc3=O)c(OC)c2)cc1	n	73	n	n	n	n
Cc1ccc(C(=O)Nc2nnc(-c3ccc(C(C)(C)C)cc3)s2)cc1	n	n	x	57	n	n
CCOC(=O)c1nn(-c2ccccc2)cc1O	n	n	n	n	n	n
C[C@H]1CN([C@@H](C)CO)S(=O)(=O)c2ccc(C#CC3CC3)cc2O[C@@H]1CN(C)C(=O)CN(C)C	x	x	n	x	x	x
Cc1cc(F)ccc1S(=O)(=O)Nc1ccccc1C(=O)Nc1ncn[nH]1	n	n	x	n	n	n
CO[C@H]1CN(C)C(=O)c2ccc(NC(C)=O)cc2OC[C@@H](C)NC[C@@H]1C	x	x	n	x	x	x
